This is an account of results in PubChem BioAssay AID2284116 (EPA ToxCast).

The source made the active and inactive calls. Rule for the calls: active = hit-call score of the fitted dose curve at least 0.9, where 1 is the maximum; inactive = score below 0.9.

Chain of human Matrix Metallopeptidase 9 (MMP9), MMP9 (gene 4318) (P14780 whole entry, looked up): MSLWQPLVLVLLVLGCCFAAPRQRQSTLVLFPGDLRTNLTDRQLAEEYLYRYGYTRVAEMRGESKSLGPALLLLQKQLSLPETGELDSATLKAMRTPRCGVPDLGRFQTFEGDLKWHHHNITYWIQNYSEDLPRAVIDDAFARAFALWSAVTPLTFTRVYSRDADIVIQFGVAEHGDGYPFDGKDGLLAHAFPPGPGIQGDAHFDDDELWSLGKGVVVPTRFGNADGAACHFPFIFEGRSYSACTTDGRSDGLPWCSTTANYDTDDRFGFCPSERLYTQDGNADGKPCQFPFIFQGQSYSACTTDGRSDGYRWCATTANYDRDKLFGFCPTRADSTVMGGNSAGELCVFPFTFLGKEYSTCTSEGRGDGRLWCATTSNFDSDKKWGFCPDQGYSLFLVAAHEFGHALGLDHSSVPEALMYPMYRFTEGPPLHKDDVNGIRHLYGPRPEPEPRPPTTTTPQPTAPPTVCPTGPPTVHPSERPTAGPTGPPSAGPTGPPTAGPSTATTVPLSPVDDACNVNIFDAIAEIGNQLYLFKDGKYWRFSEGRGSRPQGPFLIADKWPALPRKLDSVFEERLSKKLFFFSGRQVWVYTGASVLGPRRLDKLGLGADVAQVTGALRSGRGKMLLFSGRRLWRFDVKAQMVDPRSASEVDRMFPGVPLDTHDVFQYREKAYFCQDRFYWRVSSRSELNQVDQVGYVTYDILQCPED

The target of this test is human Matrix Metallopeptidase 9 (MMP9), MMP9 (gene 4318) (UniProt P14780). The experiment in a line: ERF_FR_ENZ_hMMP9: Eurofins (ERF) Enzymatic LeadHunter Assay for human Matrix Metallopeptidase 9 (MMP9). The method, then:
ERF_FR_ENZ_hMMP9 is a biochemical, single-readout assay that uses extracted gene-proteins in a cell-free assay. Measurements were taken 1.5 hour after chemical dosing in a 96-well plate. See MMP9 Human Matrix Metallopeptidase Enzymatic Assay, Cerep.ERF_FR_ENZ_hMMP9 is an assay component calculated from the ERF_FR_ENZ_hMMP9 assay. It is designed to measure enzyme activity using a type of enzyme reporter as detected by fluorescence intensity with fluorimetry technology.Data from the assay component ERF_FR_ENZ_hMMP9 was analyzed at the assay endpoint, ERF_FR_ENZ_hMMP9, in the positive analysis fitting direction relative to DMSO as the negative control and baseline of activity. Using a type of enzyme reporter, loss-of-signal activity can be used to understand changes in enzymatic activity as they relate to gene MMP9. To generalize the intended target to other relatable targets, this assay endpoint is annotated to the protease intended target family, where the subfamily is matrix metallopeptidase.
[…] are incubated for 60 minutes at room tempreature with Mca-PLGL-Dap(Dnp)-AR-NH2 (7.5 uM) as sunstrate and […] as control inhibitor. Test Sample Requirements: Minimum for 1) Screen: 60 ul of 10 mM stock -OR- 1 mg (pre-weighed) for 10 uM final testing. 2) Dose Response: 90 ul of 10 mM stock -OR- 1 mg (pre-weighed) for a top concentration at 10 uM.
With `O=C(/C=C/c1ccc(O)cc1)CC(=O)/C=C/c1ccc(O)cc1`, the call was inactive.
